Screening data as filed in PubChem.
The list is not random: actives were taken first. Their share in the collection is about 9.3%.
ELG1 DNA repair: qHTS screen for small molecules that inhibit ELG1-dependent DNA repair in human embryonic kidney (HEK293T) cells expressing luciferase-tagged ELG1 | HEK293T ELG1-luciferase reporter, luminescence, 16 h; DNA damage induced by 5-fluorouridine | Potency, µM (doses to about 46.1 µM), inactives show at the highest dose activity change, negative = inhibition, hits mostly inhibitors | hit rate 2.3% among 330,000; note: % is set by controls: 0 for no effect and ±100 for the full control effect; nearly all actives have a fitted effect of over 55% in size
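Step one: seed 2,000 cells per well. Step two: pin-transfer compound or DMSO alongside 5-fluorouridine. Step three: incubate 16 hr, 37 °C, 5% CO2. Step four: add ONE-Glo, wait 30 min, read luminescence.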
Rab9 prom act: qHTS Assay for Rab9 Promoter Activators. Huh7 Rab9 promoter-luciferase reporter, luminescence, 24 h. AID 485297, 2010. Potency, µM (top dose mostly 9.22 µM), for inactives: at the highest dose activation, negative = inhibition, actives largely listed as activators. hit rate 2.8% among 320,000; note: % of control where 0% means no effect; nearly all actives have a fitted effect of over 60% in size
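Promoter activation is measured as luciferase luminescence in Huh7 cells stably transfected with a Rab9 promoter–luciferase construct, following 24 h compound exposure at 37 °C and 10 min reagent incubation at ambient temperature.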
ELG1 genotoxic: qHTS screen for small molecules that induce genotoxicity in human embryonic kidney (HEK293T) cells expressing luciferase-tagged ELG1; Potency, µM (top dose mostly 46 µM), for the others: top-dose activity change, positive = activation, most hits filed as activators; HEK293T ELG1-luciferase reporter, luminescence, 16 h; AID 504466, 2011; hit rate 1.3% among 330,000; note: % of control where 0% means no effect; nearly all actives have a fitted effect of over 60% in size
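Genotoxicity was scored as increased ELG1-luciferase reporter signal, measured by ONE-Glo luminescence (30 min, room temperature). Compound or vehicle exposure of the HEK293T reporter cells lasted 16 hr at 37°C.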
NPC1 promoter act: qHTS Assay for NPC1 Promoter Activators | Huh7 NPC1 promoter luciferase reporter, 24 h | Potency, µM (titrated, usually from 9.22 µM), for inactives: top-dose activation, hits mostly activators | hit rate 2.4% among 320,000; note: % of control where 0% means no effect; nearly all actives have a fitted effect of over 60% in size
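Readout is luciferase luminescence, reflecting NPC1 promoter activation in stably transfected Huh7 cells after 24 h compound exposure at 37 °C in reduced-serum medium with 10% FBS.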
SMN2 splice enh: qHTS Assay for Enhancers of SMN2 Splice Variant Expression; HEK293 SMN2-luciferase splicing reporter, luminescence, 30-36 h; Potency, µM (titrated, usually from 46.1 µM), inactives show at the highest dose activity change, positive = activation, most hits filed as activators; hit rate 2.8% among 210,000; note: % of control where 0% means no effect; nearly all actives have a fitted effect of over 55% in size
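HEK293 cells carry an SMN2 minigene-luciferase reporter in which exon 7 inclusion puts luciferase in frame. Cells were seeded at 2000 cells/well, attached for 10-12 hours, then exposed to compounds for 30-36 hours at 37C before ONE-Glo luminescence.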
FLuc counter: qHTS profiling assay for firefly luciferase inhibitor/activator using purifed enzyme and Km concentrations of substrates (counterscreen for miR-21 project); Luciferin 4-monooxygenase (Photinus pyralis), P08659; purified FLuc, Km substrates, luminescence inhibition; Potency, µM (highest dose often 57.5 µM), inactives show at the top dose activity change, negative = inhibition, usual class: inhibitors; hit rate 6.9% among 360,000;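 note: plate controls were vehicle for no effect and reference inhibitor for full effect; nearly all actives have a fitted effect of over 55% in size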
Target sequence (P08659 whole entry, looked up): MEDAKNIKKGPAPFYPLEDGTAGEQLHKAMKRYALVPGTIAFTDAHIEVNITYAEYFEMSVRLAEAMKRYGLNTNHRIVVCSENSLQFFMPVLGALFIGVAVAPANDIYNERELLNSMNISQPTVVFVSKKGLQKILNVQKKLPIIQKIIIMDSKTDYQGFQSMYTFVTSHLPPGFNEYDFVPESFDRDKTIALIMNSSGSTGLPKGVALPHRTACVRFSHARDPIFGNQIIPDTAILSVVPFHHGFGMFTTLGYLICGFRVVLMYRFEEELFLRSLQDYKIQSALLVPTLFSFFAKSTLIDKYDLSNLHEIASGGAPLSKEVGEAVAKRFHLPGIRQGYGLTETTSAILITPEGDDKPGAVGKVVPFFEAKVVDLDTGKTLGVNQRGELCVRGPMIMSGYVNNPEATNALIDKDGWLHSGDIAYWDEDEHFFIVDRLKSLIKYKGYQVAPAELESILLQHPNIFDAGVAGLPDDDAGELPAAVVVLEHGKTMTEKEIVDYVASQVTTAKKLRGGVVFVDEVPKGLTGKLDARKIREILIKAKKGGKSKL
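Biochemical qHTS of compounds, final roughly 60 µM downward over six points, against 10 nM purified firefly luciferase using Km concentrations of substrates (10 uM D-luciferin, 10 uM ATP) in Tris acetate pH 7.5 buffer; luminescence output.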
Starred values were filed as active, the others as inactive; ? = inconclusive; nt = not tested or not shown; [ ] = remark or other dose. Calls come from the whole dose curve; as a rule, active = well fitted curve in the direction sought with a large enough effect; inconclusive = small, poorly fitted or top-dose-only effect, or another doubt; inactive = no such curve, though single readings can be large; an effect the other way counts as inactive or inconclusive. Potency is the fitted concentration of half-maximal effect.

SMILES | ELG1 DNA repair | Rab9 prom act | ELG1 genotoxic | NPC1 promoter act | SMN2 splice enh | FLuc counter
CCOC(=O)c1sc(NC(=O)C2CCC2)cc1C | ? | ? | ? | ? | 16µM* | 12µM*
Cc1ccc(CNC(=O)c2ccc(CS(=O)(=O)Cc3ccc(F)cc3)o2)cc1 | nt | nt | nt | nt | nt | -2%
Cc1ccc(Nc2nnc(SCC(=O)c3ccc(O)cc3O)s2)cc1 | -19% | -1% | 2% | -2% | nt | 11µM*
Cc1cc(C)c(C#N)c(Sc2nnnn2-c2ccccc2)n1 | -7% | -1% | -12% | 0% | 5% | -1%
COc1ccc2nc(SCC(=O)c3c(C)[nH]c4ccccc34)nc(C)c2c1 | nt | nt | nt | nt | -7% | -6%
Cc1ccc(NC(=O)COC(=O)CSC(=S)N2CCOCC2)cc1 | ? | 2% | 7% | -1% | 26% | -15%
C=CCn1c(SCC(=O)N2CCOCC2)nc2ccccc2c1=O | 6% | 0% | -2% | -17% | nt | 0%
COc1ccc(-n2nc(C(=O)NCC(=O)N3CCCCCC3)c3ccccc3c2=O)c(OC)c1 | ? | 14% | ? | 12% | nt | 2.4µM*
CN(C)c1ccc(-c2nc(Nc3ccncc3)c3ccccc3n2)cc1 | nt | nt | nt | nt | 11µM* | nt
Oc1ccccc1/C=N/Nc1cccc2cccnc12 | ? | 13% | ? | ? | ? | 1.5µM*
Clc1ccc2scc(CN3CCCCC3)c2c1 | -1% | -4% | -1% | -1% | -3% | 4%
CC(C)C(=O)Nc1ccc(-c2nc3ncccc3o2)cc1 | ? | 0.5µM* | ? | 0.5µM* | nt | 4.3µM*
N#Cc1c(NC(=O)c2ccccc2Cl)n(Cc2ccccc2)c2nc3ccccc3nc12 | 21µM* | 1% | -13% | -1% | -33% | 0%
CC(=O)NNc1ncnc2c1cnn2-c1ccc(C)c(Cl)c1 | ? | 16% | 16% | 2% | 2% | 24µM*
O=C(N/N=C/c1ccncc1)c1ccccc1OCc1ccc(Br)cc1 | 7.3µM* | -7% | -6% | -10% | -10% | ?
NS(=O)(=O)c1ccc(NC(=O)Nc2cccc3ccccc23)cc1 | -2% | -8% | 3% | 0% | -7%[9.22 µM] | -10%
O=C(COC(=O)c1ccc(F)c(S(=O)(=O)N2CCOCC2)c1)c1ccccc1 | 25% | nt | 5% | nt | nt | nt
COC(=O)c1ccc(OC(=O)c2ccccn2)cc1 | 0% | -6% | -5% | 1% | 28% | 11µM*
O=C(c1ccccc1)n1ccc(-c2cnc(-c3ccccc3)s2)n1 | ? | 1.6µM* | 1.6µM* | 1.4µM* | 3.5µM* | 4.3µM*
O=C(COc1ccccc1[N+](=O)[O-])Nc1ccc(-c2nc3ccccc3s2)cc1 | nt | nt | nt | nt | nt | -3%
Cn1c(-c2cc3ccccc3oc2=O)nc2ccccc21 | ? | 3.5µM* | ? | 4.5µM* | nt | 21µM*
N#CC(Cc1ccc(OC(F)F)cc1)c1nc2ccccc2[nH]1 (stereo unspecified) | ? | ? | ? | ? | ? | 8.5µM*
CS(=O)(=O)c1ccc2nc(NC(=O)c3ccccc3)sc2c1 | ? | 0.5µM* | ? | 0.63µM* | nt | 2.1µM*
O=C(Nc1ccc2oc(-c3ccccc3)nc2c1)c1cccs1 | ? | 2.5µM* | ? | 4µM* | 3.2µM* | 3.8µM*
O=C(N/N=C/c1cc2c(cc1Cl)OCO2)c1ccc2c(c1)OCCO2 | ? | 19% | 9% | 4% | nt | 7.6µM*
SMILES | ELG1 DNA repair | Rab9 prom act | ELG1 genotoxic | NPC1 promoter act | SMN2 splice enh | FLuc counter
Cc1cc(C(=O)COc2cccnc2[N+](=O)[O-])c(C)n1Cc1ccco1 | -6% | 17% | 11% | 9% | -19% | ?
Cc1ccn2cc(-c3cccc(S(=O)(=O)N4CCCCC4)c3)nc2c1 | -10% | -1% | -5% | -6% | nt | 19µM*
CC1(C)C[C@@H]2C(=O)CCC3O[C@@]3(C)CCC21 (stereo partly specified) | nt | nt | nt | nt | -2% | nt
Cn1cnc(S(=O)(=O)N2CCCC(C(=O)Nc3ccc(OC(F)(F)F)cc3)C2)c1 (stereo unspecified) | nt | nt | nt | nt | nt | 1%
C[C@@H]1Oc2ccccc2C=C1/C=C/C(=O)O | nt | nt | nt | nt | 18% | nt
COc1cc(C)ccc1N(CCCN1C(=O)c2cccc3cccc(c23)C1=O)C(=O)c1cccs1 | 21µM* | -4% | -4% | -4% | 4% | 4%
O=c1c2ccccc2nc(-c2ccc(Br)cc2)n1Cc1ccccc1 | 10% | 0% | -9% | 2% | -9% | -1%
Cc1ccc2c(c1)C(c1ccncc1)=NNC(c1ccc(F)cc1)=N2 | 0% | 14% | 5% | 6% | 15% | -15%
COc1ccc(C2Nc3ccccc3C(=O)N2c2ccc(C)cc2)cc1COc1ccccn1 (stereo unspecified) | ? | 3.2µM* | ? | 3.2µM* | 11µM* | ?
O=c1oc2ccccc2cc1-c1nc2c(s1)CCCC2 | ? | 0.4µM* | ? | ? | 1µM* | 0.15µM*
O=C(NCCc1ccccc1)c1cc(-c2ccc(Cl)c(Cl)c2)on1 | nt | nt | nt | nt | 7% | 2%
Nn1c(-c2ccc(F)cc2)nc2ccccc2c1=O | -17% | 5% | -1% | -2% | nt | -3%
Cc1ccccc1C(=O)O/N=C1\CCS(=O)(=O)c2sccc21 | ? | ? | 12µM* | ? | 16% | 0.6µM*
O=C(CN1C(=O)NC2(CCc3ccccc32)C1=O)NCCc1ccccc1 (stereo unspecified) | 1% | -4% | -1% | 0% | nt | nt
O=C(CCn1cnc2ccccc21)N/N=C/c1ccccc1O | ? | -35% | ? | 1% | -53% | 8.5µM*
CCCOc1ccc(C(=O)Nc2ccc(Cl)cn2)cc1 | ? | 0.5µM* | ? | 0.71µM* | ? | 0.85µM*
Cc1ccc(CNC(=O)C(Cc2ccccc2)NS(=O)(=O)c2cccs2)cc1 (stereo unspecified) | 4% | -5% | -3% | 2% | 18µM* | -2%
Cc1[nH]n(C(N)=S)c(=O)c1N=Nc1ccc2ccccc2c1 | ? | 4µM* | 18µM* | 3.2µM* | 22µM* | 3µM*
